High-throughput results deposited in PubChem by several laboratories.
An excerpt weighted towards active compounds, which were near 3.7% of everything screened.
FadD28 FP inh: inhibitors of Mycobacterium tuberculosis FadD28 bisubstrate binding; inhibition, % at 12.5 µM; 0.22% of 360,000 active; FadD28 bisubstrate probe binding, fluorescence polarization; in the data active = inhibition above about 8.5%, passing the limit was not always enough; inconclusive = no clear call, values can overlap the other calls
Rv3671c inh: inhibits the M. tuberculosis serine protease Rv3671c. inhibition, % at 5.96 µM. 0.048% of 320,000 active. P9WHR9; in the data active = inhibition above about 38%;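 also: extracellular domain of Rv3671c used as enzyme; 0% = enzyme with DMSO and 100% = no enzyme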
Mtb UGM inh: Mtb UDP-galactopyranose mutase inhibition; 0.06% of 320,000 active; purified UGM, fluorescence polarization probe displacement; AID 504406; inhibition, % at 10 µM; in the data active = inhibition above about 10%, passing the limit was not always enough; inconclusive = no clear call, values can overlap the other calls
Target sequence (P9WIQ1 whole entry, looked up): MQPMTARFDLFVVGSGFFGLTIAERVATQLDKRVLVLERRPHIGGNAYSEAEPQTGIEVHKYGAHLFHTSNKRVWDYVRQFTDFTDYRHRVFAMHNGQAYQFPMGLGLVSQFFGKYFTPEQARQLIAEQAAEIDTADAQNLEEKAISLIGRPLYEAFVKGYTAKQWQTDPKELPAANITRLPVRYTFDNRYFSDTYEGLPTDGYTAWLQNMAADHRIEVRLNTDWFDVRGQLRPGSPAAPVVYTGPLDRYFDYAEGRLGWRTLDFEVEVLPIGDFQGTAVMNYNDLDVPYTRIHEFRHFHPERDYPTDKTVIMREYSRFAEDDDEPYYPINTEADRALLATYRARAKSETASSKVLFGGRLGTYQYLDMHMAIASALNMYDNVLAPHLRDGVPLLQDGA
GDH-TPI counter: GDH-TPI coupled enzyme inhibition counter-screen | GDH-TPI coupled enzyme counterscreen, NADH absorbance | inhibition, % at 4.8 µM | 1.2% of 360,000 active; in the data active = inhibition above about 30%;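 also: 0% = DMSO wells and 100% = wells lacking the enzyme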
FBA Mtb inh: inhibits M. tuberculosis FBA enzyme | P9WQA3 | purified M. tuberculosis FBA, fluorescence read-out | inhibition, % at 1 µM | 2.3% of 360,000 active | AID 588726; in the data active = inhibition above about 27%;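 also: 0% = vehicle and 100% = reference inhibitor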
Mtb bLac sens: beta-lactam sensitization of Mtb H37Rv | M. tuberculosis H37Rv growth with meropenem, percent inhibition | inhibition, % at 25 µM | 0.27% of 330,000 active | AID 434955; call rule not given here;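 also: growth measured after seven days incubation then overnight dye step; 0% = bacteria only wells and 100% = bacteria with antibiotic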
The depositor's hits bear a star; ? = inconclusive; . = no result given; + = active, no number.

SMILES	FadD28 FP inh	Rv3671c inh	Mtb UGM inh	GDH-TPI counter	FBA Mtb inh	Mtb bLac sens
CCCCOc1ccc(/C=C/C(=O)Nc2ccc(C(N)=O)cc2)cc1	-2	-15	0	16	-1	3
O=C(O)C(Cc1ccccc1N(CCO)CCO)N1C(=O)c2ccccc2C1=O (configuration not stated)	-1	.	.	3	0	.
CCOC(=O)N1CCN(C(=O)c2cc3c(s2)-c2ccccc2OC3)CC1	1	-9	1	23	147*	4
CCOC(=O)c1cc(-c2ccc(F)cc2)nc2c1c(=O)[nH]c(=O)n2Cc1ccccc1	-1	0	2	4	3	1
NC(=S)N/N=C/c1cccc(/C=N/NC(N)=S)c1	0	-5	4	37*	-1	.
CC1C(=O)N(Cc2cn(Cc3ccco3)nn2)CCS(=O)(=O)N1Cc1ccc(-c2ccccc2C(F)(F)F)cc1 (configuration not stated)	-4	.	.	.	-1	.
Cc1ccc2nc(-c3ccc(NC(=S)NC(=O)CC(C)C)cc3)sc2c1	-2	0	1	7	5	-7
CCn1c(NC(=O)c2ccc(COc3ccc(C)cc3[N+](=O)[O-])o2)nc2ccccc21	1	7	2	32*	1	70
O=[N+]([O-])c1ccc(CNc2ccc(Cl)cc2)s1	10*	-10	0	13	1	2
Cc1cccn2c(=O)c3cc(C(=O)NC(C)c4ccccc4)c(=N)n(CCCn4ccnc4)c3nc12 (configuration not stated)	-5	-10	-1	0	161*	11
CCCCNc1c(-c2ccc(OC)c(Sc3ccc(OC)cc3)c2)nc2ccccn12	0	5	1	14	28*	69
Cc1cc(=O)oc2cc(NS(=O)(=O)c3ccc(F)cc3)ccc12	1	5	0	52*	.	-1
Nc1ccc(C(=O)N/N=C/c2cn(Cc3ccccc3F)c3ccccc23)cc1	1	.	3	30	-2	-2
CC(C(=O)N1CCCC1)N(c1ccc(Cl)cc1)S(C)(=O)=O (configuration not stated)	0	.	.	14	2	.
CC(=O)c1ccc(Nc2nc(C(N)CCc3ccccc3)cs2)cc1 (configuration not stated)	-5	.	.	28	3	.
Cc1cc(C)cc(C(=O)O/N=C(\N)c2ccc(Br)cc2)c1	1	-7	2	-4	0	5
O=C(N/N=C/c1ccc(N2CCOCC2)cc1)c1ccc(O)cc1	-3	2	0	66*	4	12
Cc1ccc(-c2c(C(=O)N/N=C/c3ccco3)nnn2-c2nonc2N)cc1	-6	10	0	24	-2	-12
COc1ccc2c(c1)[nH]c1c(C)nccc12	-4	9	-3	7	151*	10
c1ccc2c(c1)NC1(CCCC1)n1c-2nc2ccccc21	0	5	1	11	+	-3
Cc1ccc(-c2ccc(/C=N/n3cnnc3)o2)cc1	-3	0	-1	25	2	94
O=C1N/C(=N\N=C\c2cccs2)SC1Cc1ccc(Cl)c(Cl)c1 (configuration not stated)	0	5	-6	12	2	28
COc1ccc(C2CC(=O)CCN2S(=O)(=O)c2ccc(C)cc2)cc1 (configuration not stated)	-1	.	.	0	2	.
Clc1ccc(CNc2ccccn2)cc1	-6	2	-2	-2	0	-2
COc1cccc(NC(=O)Cn2c(=O)oc3cc(S(=O)(=O)N4CCCC4)ccc32)c1	24*	3	3	-5	3	-1
SMILES	FadD28 FP inh	Rv3671c inh	Mtb UGM inh	GDH-TPI counter	FBA Mtb inh	Mtb bLac sens
O=C(Cc1cccc(NC(=O)C2CCCN(C(=O)C3CCC3)C2)c1)Nc1ccc(C(=O)N2CCCCC2)cc1 (configuration not stated)	-2	.	.	1	1	.
Cc1ccc(C(=O)Cc2ccccc2)c(O)c1	-2	.	.	-1	-1	.
N#Cc1c(N)n(CCCN2CCOCC2)c2nc3ccccc3nc12	0	-5	0	18	192*	-2
O=C(C1=C(O)C(=O)N(CCN2CCOCC2)C1c1cccc(Br)c1)c1cc2ccccc2o1 (configuration not stated)	1	-5	0	10	134*	2
O=C(NC(c1ccc(Cl)cc1)c1ccsc1)C1CCN(Cc2cccc(Cl)c2)CC1 (configuration not stated)	-2	.	.	1	1	.
CC1(C)NC(=O)N(CC(O)COc2ccc(-c3ccc(C#N)cc3)cc2)C1=O (configuration not stated)	0	-15	1	-1	69*	-17
COc1ccc(-n2nc3cc(C)c(NC(C)=O)cc3n2)cc1	-1	2	-2	7	114*	4
COc1ccc(C)cc1/C=C/C(=O)N1CCN(S(=O)(=O)c2cccs2)CC1	-4	.	.	13	19	.
Cc1ccc(C=NNC(=O)c2cc(-c3cccnc3)nc3ccccc23)o1	0	-1	-1	34*	0	0
CC(C)C1Nc2c(O)cc(Cl)c([N+](=O)[O-])c2C2C=CCC21 (configuration not stated)	25*	.	.	5	-6	.
CC(=NNC(=O)c1ccncc1)c1ccc(O)cc1O	-1	.	.	41*	-1	.
O=C(COc1ccc2c(-c3ccccc3)cc(=O)oc2c1)N[C@H](Cc1c[nH]c2ccccc12)C(=O)O	-3	-6	-1	6	-1	-3
COCCOC(=O)/C(=C/c1ccc(OC(=O)c2ccccc2)cc1)C(C)=O	1	-1	-1	10	31*	-6
CCN(CC)S(=O)(=O)c1ccc(N2CCN(C)CC2)c(NC(=O)CN2C(=O)NC3(CCCCC3)C2=O)c1	-2	.	.	3	1	.
CN1/C(=C\C(=O)COC(=O)CNC(=O)c2ccc3ccccc3c2)C(C)(C)c2ccccc21	-1	-27	-1	10	5	10
O=C(Nc1ccccc1O)c1cccc(S(=O)(=O)Nc2ccccc2O)c1	-15	-7	-2	-5	1	-10
COc1ccc(OC)c(/C=N/NC(=O)CNC(=O)c2cccc3ccccc23)c1	-4	4	-1	6	145*	0
COc1cc(/C=N/NC(=O)c2cccc(C)c2)ccc1OCC(=O)Nc1ccccc1	-2	-10	4	13	1	30
Cc1occc1C(=O)N/N=C/C=C/c1ccc(N(C)C)cc1	-1	3	3	26	0	-3
Nc1c(C(=O)OC2CCCCC2)c2nc3ccccc3nc2n1CC1CCCO1 (configuration not stated)	-6	-12	2	18	149*	17
COc1ccc(-c2cn3nc(SCC(=O)NCC4CCCO4)ccc3n2)cc1 (configuration not stated)	-3	-7	4	24	128*	-9
CC1CN(C(=O)c2cc3c(=O)n4ccccc4nc3s2)CC(C)O1 (configuration not stated)	-1	-2	4	34*	196*	-17
CC(=O)Nc1ccc2ccc3cccc4ccc1c2c34	-3	-1	1	34*	18	8
Nc1ncnc(Nc2ccccc2Oc2ccccc2)n1	-5	.	.	-6	-3	.
